Assay results from PubChem BioAssay.
A number with no mark means an inactive call. The source made the active and inactive calls.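 The calls were made as follows: active = inhibition above the hit cutoff set in the earlier primary screen (cut at about 27% in these data); inactive = the rest.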

molecular target: Protein phosphatase methylesterase 1 (Homo sapiens) (UniProt Q9Y570); assay: PME-1 inhibitor activity retest, confirmation, biochemical, fluorescence polarization, FP-Rh probe, triplicate (AID 2171); settings: recombinant PME-1, FP-Rh probe fluorescence polarization; at 5.9 µM; active compounds read high;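 also: 0% = enzyme with DMSO and 100% = wells lacking PME-1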
Sequence (Q9Y570 whole entry, looked up): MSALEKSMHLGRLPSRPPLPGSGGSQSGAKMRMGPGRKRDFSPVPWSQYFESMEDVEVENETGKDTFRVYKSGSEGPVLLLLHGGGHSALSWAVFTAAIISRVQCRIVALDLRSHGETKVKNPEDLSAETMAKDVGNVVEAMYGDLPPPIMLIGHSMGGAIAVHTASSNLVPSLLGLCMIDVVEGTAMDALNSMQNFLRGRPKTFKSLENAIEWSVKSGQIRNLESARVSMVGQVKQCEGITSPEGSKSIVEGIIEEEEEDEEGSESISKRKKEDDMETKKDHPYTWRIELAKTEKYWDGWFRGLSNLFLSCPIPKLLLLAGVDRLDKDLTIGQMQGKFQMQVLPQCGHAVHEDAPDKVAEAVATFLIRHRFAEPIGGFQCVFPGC

SMILES	inhibition
O=C(N=Nc1c(O)n(Cc2ccccc2)c2ccccc12)c1cc2ccccc2cc1O	54.8% (active)
COc1ccc(/C=N/Nc2nc3ccccc3o2)cc1O	29.9% (active)
CCOC(=O)C1CCCN(C(=O)C2c3ccccc3Oc3ccccc32)C1 (centres undefined)	16%
O=C(NC(C(=O)N/N=C/c1cc([N+](=O)[O-])ccc1O)c1n[nH]c(=O)c2ccccc12)c1ccccc1 (centres undefined)	58.3% (active)
CC(C)NC(=S)N=Nc1c(O)[nH]c2ccc(C(C)C)cc12	34.8% (active)
COc1ccc(Br)cc1CNc1ccc(O)cc1	9.35%
C/C(=N\NC(=O)c1ccc(N/N=C(\C)c2ccc(O)cc2)cc1)c1ccc(O)cc1	43.4% (active)
O=c1cc(-c2ccccc2Cl)oc2c(NS(=O)(=O)c3cc(Cl)cc(Cl)c3O)ccc(O)c12	47.1% (active)
Cc1ccsc1C=Nc1ccc(O)cc1	3.81%
O=C(O)c1ccccc1-c1ccccc1C(=O)Nc1ccc(-c2nc3cc(Cl)ccc3o2)cc1	22.2%
COc1ccc2oc(=O)c(-c3csc(Nc4cccc(O)c4)n3)cc2c1	9.36%
CCC(=O)NC(c1ccccc1Cl)c1c(O)ccc2ccccc12 (centres undefined)	53.2% (active)
CC(C)c1ccc2[nH]c(O)c(N=NC(=O)c3ccc(CSc4nncn4C)cc3)c2c1	104% (active)
Oc1ccc(C2Nc3cccc4cccc(c34)N2)c(O)c1	21.4%
N#CCC(=O)Nc1ccc(C(=O)OCC(=O)Nc2ccccc2Sc2ccccc2)cc1	-19%
N#C/C(N=Nc1ccccc1O)=N\Nc1ccccc1O	53.1% (active)
N=c1oc2cc(O)ccc2cc1C(=O)Nc1nc2ccccc2s1	25.7%
Cc1sc2ncnc(OCC(=O)N3CCN(S(=O)(=O)c4ccc(Cl)cc4)CC3)c2c1C	11.1%
CCCCN(C)C1=CC2=CC(=C(C#N)C#N)CCC2CC1 (centres undefined)	-13%
Cc1cccc2cc(/C=N/Nc3ccc(C(=O)O)cc3)c(Cl)nc12	43.7% (active)
COc1cccc(C(=O)Oc2ccc(/C=N/Nc3ccc(C(=O)O)cc3)cc2OC)c1	36.3% (active)
CC(=O)c1cc(O)c2ccccc2c1O	22.5%
c1ccc(-c2ccc(C3CCCN3)cc2)cc1 (centres undefined)	0.67%
COc1ccc(N2CCN(C(=O)C3CCN(S(=O)(=O)c4ccc(F)cc4)CC3)CC2)cc1	59.1% (active)
